# Assay outcomes: PubChem, National Center for Advancing Translational Sciences (NCATS)
# In the library only some 12% were active in any assay of this set; here they are far more common.
# AMA1 RON2 block – inhibitors of Plasmodium falciparum AMA1-RON2 interaction | AlphaScreen AMA1-biotinylated RON2 peptide binding | Potency, µM (top dose mostly 58.2 µM), for the others: at the top dose activity change, negative = inhibition, hits mostly inhibitors | AID 720542 | hit rate 0.2% among 360,000;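 note: 0% = vehicle wells and -100% = peptide control; nearly all actives have a fitted effect of over 45% in size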
#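 AMA1 (3D7) with his tag at 25 nM final met compounds first, then biotinylated RON2 peptide at 25 nM; detection used donor plus acceptor beads, 10 µg/mL apiece, read by AlphaScreen after 30 min at room temperature.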
# HCV inh – HCV inhibition. Huh7.5.1 HCVcc-Cre infection, luciferase reporter, 44 h. Potency, µM (doses to about 41.8 µM), without a hit: top-dose activity change, negative = inhibition, usual class: inhibitors. hit rate 3.4% among 340,000; note: % is set by controls: 0 for no effect and ±100 for the full control effect
#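 Compounds are dispensed onto cells plated 4 h earlier at 1,000 per well, with HCVcc-Cre virus (about 0.5 moi) added next. Following 44 h of culture, luminescent signal is measured for 15 sec after 15 min with substrate at room temperature.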
# Pf growth 96h – P. falciparum growth inhibition at 96 hours; P. falciparum luciferase reporter growth, 96 h; Potency, µM (highest dose often 28.7 µM), for the others: top-dose activity change, negative = inhibition, usual class: inhibitors; hit rate 6.9% among 320,000; AID 504834; note: % is set by controls: 0 for no effect and ±100 for the full control effect
#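 Infected RBCs, 2% Hct / 0.05% parasitemia final; luciferase-reporter P. falciparum; cpd 96 h, 37 C, 5% CO2; luciferase detection reagent; luminescence.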
# NS1 function inh – blocks influenza NS1 protein function; Potency, µM (titrated, usually from 46.1 µM), for the others: at the top dose activity, positive = more growth; hit rate 0.4% among 270,000; AID 2326; calls by dose curve; note: actives are rising curves; nearly all actives have a fitted effect of over 50% in size
#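 Read-out: OD600 growth recovery of NS1-expressing budding yeast. Cells grown overnight at 30C in -URA glucose medium, washed, resuspended and diluted 1:100 in 2% galactose assay medium, pH 6.0. Same strain lacking NS1 served as positive control.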
# Pf growth 48h – P. falciparum growth inhibition at 48 hours (one generation); P. falciparum luciferase growth in erythrocytes, 48 h; hit rate 5.9% among 310,000; Potency, µM (series often up to 28.7 µM), for the others: at the top dose activity change, negative = inhibition, actives largely listed as inhibitors; note: % is set by controls: 0 for no effect and ±100 for the full control effect
#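 Parasite viability was followed by luminescence of a genomically integrated firefly luciferase. Cultures held 0.1% parasitemia at 2% hematocrit (final), incubated under 5% CO2 at 37 C.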
# SARS PLP yeast – inhibitors of SARS-CoV papain-like protease in yeast; S. cerevisiae expressing SARS-CoV PLpro, growth rescue; Potency, µM (titrated, usually from 32.9 µM), without a hit: at the highest dose activity, positive = growth rescue, hits mostly activators; hit rate 0.19% among 330,000; AID 485353; calls by dose curve; note: 0% is about no effect; nearly all actives have a fitted effect of over 55% in size
# The depositor's hits bear a star; ? = inconclusive; . = no result given; [ ] = remark or other dose. Unless noted, calls come from the whole dose curve; as a rule, active = well fitted curve in the direction sought with a large enough effect; inconclusive = small, poorly fitted or top-dose-only effect, or another doubt; inactive = no such curve, though single readings can be large; an effect the other way counts as inactive or inconclusive. Potency is the fitted concentration of half-maximal effect.
SMILES,AMA1 RON2 block,HCV inh,Pf growth 96h,NS1 function inh,Pf growth 48h,SARS PLP yeast
COc1cccc(NC(=S)N2CCN(S(C)(=O)=O)CC2)c1,-8.4%,13.1%,4.15µM*,7.2%,11.7%,-0.2%
COc1cc2c3nc4n(c(=O)c3n(CC(=O)NCC3CCCO3)c2cc1OC)CCS4 (stereo unspecified),-7.0%,25.1%,1.5%,-4.8%,0.9%,-3.4%
COc1ccc(CN2C(=O)C(CC(C)C)Nc3ncnc(N4CCCCC4)c32)cc1 (stereo unspecified),1.6%,-23.6%,?,.,?,-1.6%
CCc1cccc(CC)c1NC(=S)Nc1ccccc1,10.7%,-6.7%,17.3%,3.5%,?,-0.3%
Cc1cc(/C=C2/SC(=S)N(c3ccc([N+](=O)[O-])cc3)C2=O)c(C)n1-c1cccnc1,-10.3%,2.51µM*,16.4%,?,13.1µM*,-3.5%
Cc1nc(N2CCN(C(=O)c3ccco3)CC2)[nH]c(=O)c1C,2.8%,-10.4%,-1.7%,-5.2%,?,-2.1%
Cc1cc(-c2nc3ccccc3o2)c2ccccc2n1,7.8%,14.1µM*,?,-40.3%,10.1%,-6.1%
COc1ccc(C(c2nnnn2CC2CCCO2)N2CCN(c3cccc(C)c3C)CC2)cc1 (stereo unspecified),-1.5%,-0.5%,2.9%,-42.8%,9.28µM*,-0.8%
CN1/C(=C\C(=O)CSc2nnc(NCc3ccccc3)s2)C(C)(C)c2ccccc21,-12.9%,?,6.57µM*,-2.8%,7.38µM*,-24.7%
Clc1cccc(Cl)c1Cn1cnc(=NCc2ccco2)c2[nH]cnc21,-23.0%,-12.4%,.,-8.4%,14.7µM*,-2.1%
O=C(c1ccccc1)c1ccc2n1CC[C@H]2C(=O)O,.,.,-8.0%[12.8 µM],.,5.2%[12.8 µM],.
CCOC(=O)C(=CNc1ccc2c(c1)c1ccccc1n2CC)C(=O)OCC,48.2%,10µM*,52.3%,3.3%,44.2%,-0.8%
CCCCn1c(N)c(N(CC)C(=O)C2COc3ccccc3O2)c(=O)[nH]c1=O (stereo unspecified),-8.4%,11.4%[8.37 µM],-8.1%,.,6.7%,-2.3%
COc1cccc(/C=N/N2CCN(Cc3ccccc3)CC2)c1O,?,3.1%,7.38µM*,16.4%,9.8%,11.6%
Fc1ccc2nc(Nc3nc4c(F)cccc4s3)sc2c1,60.5%,-2.3%,?,-1.3%,-17.9%,.
N#CCC(=O)Nc1ccc(C(=O)OCC(=O)NCc2ccc3c(c2)OCO3)cc1,-0.6%,7.4%,?,.,8.28µM*,3.0%
C=C(C)c1cccc(C(C)(C)NC(=O)Nc2ccc(OC)cc2)c1,-3.9%,-18.2%,?,.,-22.9%[5.75 µM],0.4%
COc1ccc2cc(S(=O)(=O)NC3CC(C)(C)NC(C)(C)C3)ccc2c1,-2.5%,?,-27.4%,-1.2%,-11.2%,1.1%
CC1CCC(C(C)C)C(OCC(O)CNC(C)c2ccccc2)C1 (stereo unspecified),4.1%,?,?,-0.1%,?,-0.8%
CC(C)(C)NC(=O)CN(Cc1ccc2c(c1)OCO2)C(=O)CNS(=O)(=O)c1ccccc1,-0.1%,13.7%,?,16.2%,10.0%,-5.7%
COc1cccc(OC)c1C(=O)Nc1sc2c(c1C(N)=O)CCN(Cc1ccccc1)C2,-16.8%,-5.7%,?,2.9%,?,1.1%
C#CCOCCOCCOCCNc1nc(N2CCN(C(=O)[C@H]([C@@H](C)CC)n3cc(CCCN=C(N)N)nn3)CC2)nc(N2CCN(C(=O)[C@H](CCCCN)n3cc(CC(C)O)nn3)CC2)n1 (stereo partly specified),-3.8%,?,?,.,-25.2%,-1.2%
